Reference: PubChem BioAssay (NCATS)
Inconclusive results are not listed. Entries that show only a call come without a potency. Active and inactive are the calls of the source. The call rests on the fitted dose curve; in most records, active means well fitted curve in the direction sought with a large enough effect; inconclusive means small, poorly fitted or top-dose-only effect, or another doubt; inactive means no such curve, though single readings can be large; an effect the other way counts as inactive or inconclusive.

Key:
[1] = qHTS of pediatric cancer cell lines to identify multiple opportunities for drug repurposing: Primary screen for TC32 cells (AID 1347089); further: nearly all actives have a fitted effect of over 60% in size
Method in brief: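 qHTS, TC32, 48 h drug treatment, CellTiter-Glo luminescence as a proxy for metabolically active cells; primary top concentration 46 µM (MIPE 11-pt, NPC 8-pt); confirmatory 11-pt.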

[2] = qHTS of pediatric cancer cell lines to identify multiple opportunities for drug repurposing: Primary screen for SJ-GBM2 cells (AID 1347091)
Method in brief: (§1)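 Cell viability, CellTiter-Glo luminescence; 500-1,000 cells/well, 8- or 11-point titration, 48 h compound exposure at 37 degrees C, 5% CO2. Controls: DMSO neutral, bortezomib 2.3 µM final as positive.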

[3] = qHTS of pediatric cancer cell lines to identify multiple opportunities for drug repurposing: Primary screen for A673 cells (AID 1347092); further: nearly all actives have a fitted effect of over 45% in size
Method in brief: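 Luminescence from CellTiter-Glo, taken after 15 min at room temperature, served as the proxy for metabolically active cells following 48 h treatment. Both potency and efficacy were taken from curves fitted to the titration data.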

[4] = qHTS of pediatric cancer cell lines to identify multiple opportunities for drug repurposing: Primary screen for SK-N-MC cells (AID 1347093)
Method in brief: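 Metabolically active cells were quantified by ATP-dependent luminescence (CellTiter-Glo, 15 min at room temperature) following 48 h treatment. Cells had been plated at 500-1,000 per well and settled for 5 h beforehand.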

[5] = qHTS of pediatric cancer cell lines to identify multiple opportunities for drug repurposing: Primary screen for BT-37 cells (AID 1347094)
Method in brief: (§2)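 Quantitative HTS format: each compound titrated (MIPE 11 points from 0.78 nM, NPC 8 points from 0.59 nM) onto cells plated 5 hours earlier. After 48 h at 37 degrees C, CellTiter-Glo luminescence was recorded.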

[6] = qHTS of pediatric cancer cell lines to identify multiple opportunities for drug repurposing: Primary screen for U-2 OS cells (AID 1347096); further: nearly all actives have a fitted effect of over 50% in size
Method in brief: (§3)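 Cells (500-1,000/well) rested 5 h, then received compounds for 48 h; metabolically active cells were measured by CellTiter-Glo luminescence. Final concentrations spanned up to 46 µM (MIPE, 11-point) or 0.59 nM-46 µM (NPC, 8-point) in primary screens, 11-point in follow-ups.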

[7] = qHTS of pediatric cancer cell lines to identify multiple opportunities for drug repurposing: Primary screen for Saos-2 cells (AID 1347097); further: nearly all actives have a fitted effect of over 40% in size
Method in brief: as §2

[8] = qHTS of pediatric cancer cell lines to identify multiple opportunities for drug repurposing: Primary screen for SK-N-SH cells (AID 1347098); further: nearly all actives have a fitted effect of over 65% in size
Method in brief: as §3

[9] = qHTS of pediatric cancer cell lines to identify multiple opportunities for drug repurposing: Primary screen for NB1643 cells (AID 1347099); further: nearly all actives have a fitted effect of over 50% in size
Method in brief: as §2

[10] = qHTS of pediatric cancer cell lines to identify multiple opportunities for drug repurposing: Primary screen for LAN-5 cells (AID 1347100)
Method in brief: as §3

[11] = qHTS of pediatric cancer cell lines to identify multiple opportunities for drug repurposing: Primary screen for BT-12 cells (AID 1347101); further: nearly all actives have a fitted effect of over 25% in size
Method in brief: as §3

[12] = qHTS of pediatric cancer cell lines to identify multiple opportunities for drug repurposing: Primary screen for Rh18 cells (AID 1347102); further: nearly all actives have a fitted effect of over 65% in size
Method in brief: as §3

[13] = qHTS of pediatric cancer cell lines to identify multiple opportunities for drug repurposing: Primary screen for DAOY cells (AID 1347090); further: nearly all actives have a fitted effect of over 55% in size
Method in brief: as §1

[14] = qHTS of pediatric cancer cell lines to identify multiple opportunities for drug repurposing: Primary screen for NB-EBc1 cells (AID 1347095)
Method in brief: as §2
Potency means the concentration at half of the fitted maximal effect.

COc1ccc(-c2coc3cc(O)ccc3c2=O)cc1
Potency [1]: inactive
Potency [2]: inactive
Potency [3]: inactive
Potency [4]: inactive
Potency [5]: inactive
Potency [6]: inactive
Potency [7]: inactive
Potency [8]: inactive
Potency [9]: inactive
Potency [10]: inactive
Potency [11]: inactive
Potency [12]: inactive

NC(=O)c1cnc(-c2ccc(C3(N)CCC3)cc2)c(-c2ccccc2)c1
Potency [1]: inactive
Potency [13]: inactive
Potency [4]: 1.48 µM (active)
Potency [5]: inactive
Potency [6]: inactive
Potency [12]: inactive

COc1cc(Nc2ncc(F)c(Nc3ccc4c(n3)NC(=O)C(C)(C)O4)n2)cc(OC)c1OC
Potency [1]: inactive
Potency [2]: 3.72 µM (active)
Potency [3]: 14.8 µM (active)
Potency [4]: 0.418 µM (active)
Potency [5]: inactive
Potency [14]: 4.18 µM (active)
Potency [6]: inactive
Potency [7]: 0.935 µM (active)
Potency [8]: inactive

COCCOc1nc(-c2ccc(Cl)c(Cl)c2)n(-c2ccc(NC(=O)CCl)cc2)n1
Potency [1]: inactive
Potency [2]: 16.6 µM (active)
Potency [3]: 4.69 µM (active)
Potency [4]: 4.69 µM (active)
Potency [14]: 16.6 µM (active)
Potency [6]: inactive
Potency [9]: 16.6 µM (active)
Potency [10]: 18.7 µM (active)
Potency [11]: 5.44 µM (active)

Clc1cc(Cl)cc(CNc2ncncc2-c2ccc3c(c2)OCO3)c1
Potency [1]: inactive
Potency [2]: 18.7 µM (active)
Potency [3]: 14.8 µM (active)
Potency [4]: 13.2 µM (active)
Potency [6]: inactive
Potency [7]: 16.6 µM (active)

CCNc1cc(NC2CCC(O)CC2)nc(Nc2ccc3c(ccn3Cc3ccccc3)c2)n1 (stereo unspecified)
Potency [1]: inactive
Potency [2]: 29.6 µM (active)
Potency [3]: 29.6 µM (active)
Potency [6]: inactive
Potency [11]: 27.3 µM (active)

CC(=O)O[C@]1(C(C)=O)CC[C@@H]2[C@@H]3C[C@H](C)C4=CC(=O)CC[C@]4(C)[C@H]3CC[C@@]21C
Potency [1]: inactive
Potency [2]: inactive
Potency [3]: 18.7 µM (active)
Potency [4]: 18.7 µM (active)
Potency [14]: inactive
Potency [6]: inactive
Potency [8]: 24.1 µM (active)
Potency [9]: 20.9 µM (active)
Potency [11]: 24.3 µM (active)

O=C(O)c1cc(O)c2c(c1)C(=O)c1cccc(O)c1C2=O
Potency [1]: inactive
Potency [2]: inactive
Potency [3]: inactive
Potency [4]: 19.1 µM (active)
Potency [14]: 38.2 µM (active)
Potency [6]: inactive
Potency [8]: inactive
Potency [10]: inactive
Potency [11]: inactive
Potency [12]: inactive

Cc1c(O)cccc1C(=O)N[C@@H](CSc1ccccc1)[C@H](O)CN1C[C@H]2CCCC[C@@H]2C[C@@H]1C(=O)NC(C)(C)C
Potency [1]: inactive
Potency [2]: 18.7 µM (active)
Potency [3]: 23.5 µM (active)
Potency [4]: 16.6 µM (active)
Potency [7]: 26.4 µM (active)
Potency [12]: 18.7 µM (active)

O=C1c2c(O)cc(O)cc2O[C@H](c2cc(O)c(O)c(O)c2)[C@H]1O
Potency [1]: inactive
Potency [2]: inactive
Potency [3]: 14.8 µM (active)
Potency [4]: 4.18 µM (active)
Potency [6]: inactive
Potency [9]: 23.5 µM (active)
Potency [10]: 26.4 µM (active)

CC1CCC(C(=O)N(c2cc(C#CC(C)(C)C)sc2C(=O)O)C2CCC(O)CC2)CC1 (stereo unspecified)
Potency [1]: inactive
Potency [2]: inactive
Potency [3]: inactive
Potency [6]: inactive
Potency [8]: inactive
Potency [9]: 20.9 µM (active)
Potency [10]: inactive
Potency [11]: inactive
Potency [12]: inactive

O=c1cc(CN2CCOCC2)occ1OCCCCCSc1ccnc2cc(C(F)(F)F)ccc12
Potency [1]: inactive
Potency [2]: 1.32 µM (active)
Potency [3]: 14.8 µM (active)
Potency [4]: 1.32 µM (active)
Potency [7]: 4.18 µM (active)
Potency [9]: inactive

Cc1nnc(C(C)C)n1C1C[C@H]2CC[C@@H](C1)N2CC[C@H](NC(=O)C1CCC(F)(F)CC1)c1ccccc1 (stereo partly specified)
Potency [1]: inactive
Potency [2]: inactive
Potency [3]: 14.8 µM (active)
Potency [4]: 4.18 µM (active)
Potency [6]: inactive
Potency [7]: inactive
Potency [8]: inactive
Potency [9]: 18.7 µM (active)
Potency [10]: inactive
Potency [11]: inactive
Potency [12]: inactive

CCCCCNC(=O)N1CCC(CN(Cc2ccc(Cl)cc2)Cc2ccc([N+](=O)[O-])s2)C1 (stereo unspecified)
Potency [1]: inactive
Potency [2]: inactive
Potency [3]: 23.5 µM (active)
Potency [4]: 9.35 µM (active)
Potency [8]: inactive
Potency [9]: 23.5 µM (active)

COc1ccc2cc(-c3nc(-c4ccc(S(C)=O)cc4)[nH]c3-c3ccncc3)ccc2c1 (stereo unspecified)
Potency [1]: inactive
Potency [13]: inactive
Potency [2]: 14.8 µM (active)
Potency [6]: inactive
Potency [12]: inactive

CC(C)OC(=O)CCCC=CC[C@@H]1[C@H](C=C[C@@H](O)COc2cccc(C(F)(F)F)c2)[C@H](O)C[C@@H]1O
Potency [1]: inactive
Potency [2]: 23.5 µM (active)
Potency [3]: inactive
Potency [6]: inactive
Potency [7]: 14.8 µM (active)
Potency [9]: 23.5 µM (active)
Potency [10]: inactive
Potency [11]: 19.3 µM (active)

N#CC(=C(N)Sc1ccccc1N)C(C#N)=C(N)Sc1ccccc1N
Potency [1]: inactive
Potency [13]: 23.5 µM (active)
Potency [3]: 2.35 µM (active)
Potency [4]: 2.96 µM (active)
Potency [6]: inactive
Potency [7]: 29.6 µM (active)
Potency [9]: 20.9 µM (active)

CO[C@H]1C[C@@H]2CC[C@@H](C)[C@@](O)(O2)C(=O)C(=O)N2CCCC[C@@H]2C(=O)O[C@H]([C@H](C)C[C@@H]2CC[C@H](OCCO)[C@H](OC)C2)CC(=O)[C@H](C)C=C(C)[C@@H](O)[C@@H](OC)C(=O)[C@H](C)C[C@H](C)C=CC=CC=C1C
Potency [1]: 3.3 µM (active)
Potency [13]: inactive
Potency [3]: 11.8 µM (active)
Potency [5]: 10.9 µM (active)
Potency [9]: inactive

O=C(NCc1ccncc1)C12C[C@H]3C[C@@H](C1)CC(c1ccc(Cl)cc1)(C3)C2
Potency [1]: inactive
Potency [2]: 20.9 µM (active)
Potency [3]: 7.43 µM (active)
Potency [4]: 0.526 µM (active)
Potency [14]: 18.7 µM (active)
Potency [7]: 11.8 µM (active)
Potency [12]: inactive

COc1ccc(-c2oc3c(CC=C(C)C)c(OC4O[C@H](CO)[C@@H](O)[C@H](O)[C@@H]4O)cc(O)c3c(=O)c2OC2O[C@@H](C)[C@H](O)[C@@H](O)[C@@H]2O)cc1 (stereo partly specified)
Potency [1]: inactive
Potency [2]: 18.7 µM (active)
Potency [4]: 10.5 µM (active)
Potency [14]: 23.5 µM (active)
Potency [7]: 26.4 µM (active)
Potency [9]: 20.9 µM (active)
Potency [10]: 23.5 µM (active)

Cc1ccc([C@@H]2O[C@H](CO)[C@@H](O)[C@H](O)[C@@H]2O)cc1Cc1ccc(-c2ccc(F)cc2)s1
Potency [1]: inactive
Potency [13]: inactive
Potency [7]: 14.8 µM (active)
Potency [10]: inactive
Potency [12]: inactive

O=c1cc(-c2cccc3c2Sc2ccccc2S3)oc(N2CCOCC2)c1
Potency [1]: inactive
Potency [2]: inactive
Potency [4]: 18.7 µM (active)
Potency [5]: inactive
Potency [14]: inactive
Potency [6]: inactive
Potency [10]: inactive
Potency [11]: inactive
Potency [12]: inactive

O=C1Nc2ccc(Cl)cc2C(C#CC2CC2)(C(F)(F)F)O1 (stereo unspecified)
Potency [1]: inactive
Potency [13]: 29.6 µM (active)
Potency [4]: 13.2 µM (active)
Potency [14]: inactive
Potency [7]: 20.9 µM (active)
Potency [9]: 23.5 µM (active)
Potency [12]: inactive

O=C1c2ccccc2-[n+]2ccc3c([nH]c4ccccc43)c21
Potency [1]: 4.66 µM (active)
Potency [2]: 0.833 µM (active)
Potency [3]: 1.18 µM (active)
Potency [4]: 1.32 µM (active)
Potency [5]: 2.43 µM (active)
Potency [14]: 0.833 µM (active)
Potency [6]: 9.35 µM (active)
Potency [7]: 2.35 µM (active)
Potency [8]: 1.52 µM (active)
Potency [9]: 5.26 µM (active)
Potency [10]: 1.66 µM (active)
Potency [11]: 6.85 µM (active)
Potency [12]: 2.35 µM (active)

COc1cc(N2CCC(N3CCN(C)CC3)CC2)ccc1Nc1ncc(Cl)c(Nc2ccccc2S(=O)(=O)C(C)C)n1
Potency [1]: inactive
Potency [13]: inactive
Potency [4]: 0.001 µM (active)
Potency [5]: inactive
Potency [6]: inactive
Potency [8]: 4.82 µM (active)
Potency [10]: 0.001 µM (active)

CCOC1OC(=O)C[C@H]1NC(=O)[C@@H]1CCCN1C(=O)[C@@H](NC(=O)c1ccc(N)c(Cl)c1)C(C)(C)C (stereo partly specified)
Potency [1]: inactive
Potency [2]: 1.87 µM (active)
Potency [3]: 0.118 µM (active)
Potency [4]: 14.8 µM (active)
Potency [6]: inactive
Potency [7]: 1.18 µM (active)
Potency [10]: 0.833 µM (active)
Potency [12]: inactive

Nc1ncnc2c1nc(Cl)n2[C@@H]1O[C@H](CO)[C@@H](O)[C@@H]1O
Potency [1]: inactive
Potency [2]: 11.8 µM (active)
Potency [3]: 23.5 µM (active)
Potency [4]: 26.4 µM (active)
Potency [14]: inactive
Potency [7]: inactive
Potency [9]: 16.6 µM (active)
